± gives the standard deviation of the averaged measurements.
Columns and labels:
DLD1 [1] = test: cell viability (CellTiter-Glo) relative to plate median (fraction of plate median); higher = more viable cells; conditions: 5 µM; treatment time 24 h; reporter: 7TFP
In short: (§1)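 Each entry is a luminescence signal normalised to the plate median, averaged over independent replicates. The replicate count was two, and the cells were colorectal cancer lines with stable lentiviral TCF/Wnt firefly luciferase reporters exposed to library compounds at a final 5 µM for 24 h. Firefly luciferase and CellTiterGlo were measured on parallel plates.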

HCT116 = test: as above; conditions: 5 µM; treatment time 24 h; reporter: TCF4/Wnt
In short: as §1

SW480 [2] = test: as above; conditions: 5 µM; treatment time 24 h; reporter: 7TFP
In short: as §1

DLD1 [3] = test: TCF/Wnt firefly luciferase reporter signal relative to plate median (fraction of plate median); higher = higher Wnt reporter signal; conditions: 5 µM; treatment time 24 h; reporter: 7TFP
In short: as §1

SW480 [4] = test: as above; conditions: 5 µM; treatment time 24 h; reporter: 7TFP
In short: as §1

| SMILES | cell viability (DLD1 [1]) | cell viability (HCT116) | cell viability (SW480 [2]) | TCF/Wnt firefly luciferase reporter signal (DLD1 [3]) | TCF/Wnt firefly luciferase reporter signal (SW480 [4]) |
| --- | --- | --- | --- | --- | --- |
| CC(=O)OCC(=O)[C@@]12OC(C)(C)O[C@@H]1C[C@H]1[C@@H]3C[C@H](F)C4=CC(=O)C=C[C@]4(C)[C@@]3(F)[C@@H](O)C[C@@]12C | 1.01 ± 0.023 | 1 ± 0.05 | 0.969 ± 0.044 | 1.03 ± 0.072 | 1.06 ± 0.093 |
| Cc1cc(-n2c(=O)[nH]c(=O)n(C)c2=O)ccc1Oc1ccc(SC(F)(F)F)cc1 | 0.946 ± 0.052 | 1 ± 0.023 | 0.952 ± 0.016 | 0.926 ± 0.013 | 1.04 ± 0.06 |
| CCOC(=O)[C@H](CCc1ccccc1)N[C@@H](C)C(=O)N1Cc2ccccc2C[C@H]1C(=O)O | 0.99 ± 0.057 | 0.895 ± 0.071 | 0.952 ± 0.066 | 0.958 ± 0.0085 | 0.876 ± 0.0057 |
| CC(=O)[C@H]1CC[C@H]2[C@@H]3CC=C4C[C@@H](O)CC[C@]4(C)[C@H]3CC[C@]12C | 1.07 ± 0.028 | 0.941 ± 0.023 | 0.956 ± 0.028 | 1.1 ± 0.05 | 1.19 ± 0.014 |
| CC(=O)O[C@]1(C(C)=O)CC[C@H]2[C@@H]3C[C@H](C)C4=CC(=O)CC[C@]4(C)[C@H]3CC[C@@]21C | 1.03 ± 0.014 | 0.989 ± 0.0099 | 0.96 ± 0.018 | 0.971 ± 0.18 | 1 ± 0.035 |
| CCCCC(CC)CN=C(N)N=C(N)NCCCCCCNC(N)=NC(N)=NCC(CC)CCCC (stereo not given) | 0.971 ± 0.0057 | 0.924 ± 0.045 | 1.02 ± 0.014 | 1.14 ± 0.028 | 1.1 ± 0.085 |
| O=C(O[C@@H]1Cc2c(O)cc(O)cc2O[C@@H]1c1cc(O)c(=O)c2c(O)c(O)cc([C@H]3Oc4cc(O)cc(O)c4C[C@H]3OC(=O)c3cc(O)c(O)c(O)c3)c2c1)c1cc(O)c(O)c(O)c1 | 0.996 ± 0.035 | 0.9235 ± 0.0064 | 1.045 ± 0.0071 | 0.903 ± 0.041 | 1.04 |
| C=C1C[C@]23C[C@@]1(O)CC[C@H]2[C@@]12C=C[C@H](O)[C@@](C)(C(=O)O1)[C@H]2[C@@H]3C(=O)O | 1.03 ± 0.014 | 1.08 ± 0.05 | 1.02 ± 0.052 | 0.88 ± 0.0028 | 0.869 ± 0.14 |
| CC[C@H]1C(=O)OC[C@@H]1Cc1cncn1C | 0.942 ± 0.097 | 0.948 ± 0.13 | 1.015 ± 0.0071 | 0.89 ± 0.15 | 0.959 ± 0.019 |
| COc1cccc2c1C(=O)c1c(O)c3c(c(O)c1C2=O)C[C@@](O)(C(=O)CO)C[C@@H]3O[C@H]1C[C@H](N)[C@H](O)[C@H](C)O1 | 1.04 ± 0.059 | 0.67 ± 0.22 | 1.08 ± 0.035 | 1.09 ± 0.099 | 0.682 ± 0.11 |
| CC1=C(C(=O)O)N2C(=O)[C@@H](NC(=O)[C@H](N)c3ccc(O)cc3)[C@H]2SC1 | 0.977 ± 0.016 | 0.956 ± 0.063 | 0.949 ± 0.086 | 0.907 ± 0.14 | 0.918 ± 0.13 |
| O=C1OCC(Cc2ccccc2)C1c1ccccc1 (stereo not given) [3-Benzyl-2-phenyl-butyrolactone] | 1.07 ± 0.085 | 1.01 ± 0.014 | 0.978 ± 0.045 | 0.917 ± 0.12 | 1.1 ± 0.078 |
| NC(=O)CC[C@H](N)C(=O)O | 1.02 ± 0.014 | 0.923 ± 0.11 | 1.02 ± 0.069 | 1.02 ± 0.14 | 1.07 ± 0.064 |
| O=C(O)c1cccc(O)c1O | 1.01 ± 0.047 | 1.14 ± 0.035 | 1.02 ± 0.068 | 0.954 ± 0.034 | 0.947 ± 0.0085 |

Source: the supplement of paper PMC6522484
